Screens: PubChem BioAssay, National Center for Advancing Translational Sciences (NCATS)
NPR1 antag = human Npr1 receptor antagonism; HEK293 hNpr1 GloSensor cGMP, ANP-stimulated luminescence; Potency, µM (top dose mostly 46.3 µM), for the others: top-dose activity change, negative = inhibition, actives largely listed as inhibitors; P16066; 76,000 tested, 1.6% active; calls by dose curve; also: nearly all actives have a fitted effect of over 60% in size
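HEK293 cells stably expressing human Npr1 and cGMP GloSensor pGS-40F, loaded 2 h with 2% GloSensor reagent, given compound 30 min at room temperature. Luminescence read before and 20 min after 0.1 nM hNppA.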
3T3 cytotox = NIH 3T3 cell cytotoxicity; AID 1345082; Potency, µM (series often up to 96.7 µM), for the others: at the highest dose activity change, negative = cytotoxicity, most hits filed as inhibitors; 94,000 tested, 4.3% active; NIH 3T3 viability, CellTiter-Glo ATP luminescence, 48-72 h; also: nearly all actives have a fitted effect of over 55% in size
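Cytotoxicity was measured by CellTiter-Glo ATP luminescence after 48 or 72 h compound exposure at 37 °C. Mouse NIH 3T3 fibroblasts were seeded at 400 cells/well and dosed by 23 nL pin transfer.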
Luciferase inh = blocks purified firefly luciferase enzyme activity | purified P. pyralis luciferase, luminescence, biochemical | Potency, µM (top dose mostly 115 µM), actives largely listed as inhibitors | 76,000 tested, 2.5% active; also: nearly all actives have a fitted effect of over 65% in size
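Biochemical qHTS: compound (6-point titration) added to 10uM D-luciferin plus 10uM ATP in Tris acetate pH 7.5 buffer with Mg, Tween-20 and BSA, then purified enzyme at 10nM; light output imaged.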
HEK293 tox = cytotoxic compounds in HEK 293 cells. HEK 293 viability, ATP luminescence (CellTiter-Glo), 48-72 h. Potency, µM (titrated, usually from 115 µM), for the others: top-dose activity change, negative = cytotoxicity, most hits filed as inhibitors. 94,000 tested, 6.6% active. AID 1345083; also: nearly all actives have a fitted effect of over 60% in size
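250 HEK 293 cells/well; compound by pintool; incubated 48 or 72 hr at 37 degree Celsius; CellTiter-Glo added, 10 min RT, luminescence imaged.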
Active calls of the source: *; [ ] = dose if it differs, or a comment. Most compounds without a hit are left out; they make up all but 11% or so of the library. Unless noted, calls follow the shape of the dose curve; as a rule, active = well fitted curve in the direction sought with a large enough effect; inconclusive = small, poorly fitted or top-dose-only effect, or another doubt; inactive = no such curve, though single readings can be large; an effect the other way counts as inactive or inconclusive. % is scaled to controls: 0 for no effect and ±100 for the full control effect; potency is read from the fitted curve at half-maximal effect.

What do the screens show for `COCc1ncc(C)n1CCNC(=O)c1cnccn1`?
3T3 cytotox: -11%; HEK293 tox: -4%

Results for CCOc1ccc(OCC)c(-c2nc3ccc(-c4ccc(OC)c(OC)c4OC)cc3o2)c1 ?
NPR1 antag: 6%; 3T3 cytotox: -28%; Luciferase inh: inactive; HEK293 tox: inconclusive

Results for CCOC(=O)C1=C(C)N=C2SC=C(CC(=O)N3CCCCC3)N2C1c1cccc(OC)c1 (centres undefined) ?
NPR1 antag: -25%; 3T3 cytotox: -29%; Luciferase inh: inactive; HEK293 tox: inconclusive

How did O=C(C1CCCN(Cc2cccc(-c3ccsc3)c2)C1)N1CCN(Cc2ccccc2)CC1 (centres undefined) do in these assays?
3T3 cytotox: 40µM*; HEK293 tox: 40µM*

How did CC(C)Cc1nc(CN2C[C@@H]3CC[C@H](C2)N(Cc2ccccc2)C3)no1 do in these assays?
NPR1 antag: -3%; 3T3 cytotox: inconclusive; Luciferase inh: inactive; HEK293 tox: inconclusive

Results for CCOc1ccc(CN2CCC(CO)(Cc3ccccc3Cl)CC2)cc1 ?
NPR1 antag: 2%; 3T3 cytotox: inconclusive; Luciferase inh: inactive; HEK293 tox: 79µM*

What do the screens show for `O=C(c1ccccn1)N1CCC(Cc2ccc(COc3ccncc3)cc2)CC1`?
3T3 cytotox: 25µM*; HEK293 tox: inconclusive

How did Cc1noc(C)c1C(=O)N1Cc2ccccc2CC2(CCCN2C)C1 (centres undefined) do in these assays?
3T3 cytotox: -17%; HEK293 tox: -25%

What do the screens show for `O=C(Nc1ccc(F)cc1F)N1CCC(CCNC(=O)C2(c3ccccc3)CC2)CC1`?
NPR1 antag: 5%; 3T3 cytotox: -25%; Luciferase inh: inactive; HEK293 tox: inconclusive

How did COCCNC(=O)C1CCCN1C(=O)c1cccc(-c2ccccn2)c1 (centres undefined) do in these assays?
3T3 cytotox: -17%; HEK293 tox: -3%

Results for Cc1ccc(NC(=O)N2CCc3c(c4ccccc4n3C)C2)cc1 ?
NPR1 antag: -1%; 3T3 cytotox: inconclusive; Luciferase inh: inconclusive; HEK293 tox: inconclusive

Results for CC(=O)Nc1ccc(-c2nnc3n2CCN(C(=O)c2cccc(Cl)c2)C3)cc1 ?
3T3 cytotox: -14%; HEK293 tox: 2%

Results for Cc1ccccc1C(=O)N1CCCC(c2nn(-c3ccccn3)c(=O)[nH]2)C1 (centres undefined) ?
3T3 cytotox: -11%; HEK293 tox: 1%

Results for Clc1cccc(-c2noc(-c3ncn4c3COC(c3ccccc3Cl)C4)n2)c1 (centres undefined) ?
NPR1 antag: -3%; 3T3 cytotox: -12%; Luciferase inh: inconclusive; HEK293 tox: -18%

What do the screens show for `CC1(O)CCCN(Cc2cc3cc4c(cc3nc2-c2ccc(Cl)cc2)OCO4)C1` (centres undefined)?
NPR1 antag: -2%; 3T3 cytotox: inconclusive; Luciferase inh: 32µM*; HEK293 tox: inconclusive

What do the screens show for `CSc1ccc(-c2cccc(CN3CCC(NC(=O)Nc4ccccc4)CC3)c2)cc1`?
3T3 cytotox: 14µM*; HEK293 tox: inconclusive

What do the screens show for `COCCNC(=O)CN1C(=O)C(Oc2ccc(F)cc2)C12CCCCC2` (centres undefined)?
3T3 cytotox: -9%; HEK293 tox: 4%

How did COc1ccc(C(=O)N[C@@H]2CN(Cc3ccccc3)C[C@H]2CO)cn1 do in these assays?
NPR1 antag: 4%; 3T3 cytotox: inconclusive; Luciferase inh: inactive; HEK293 tox: 28µM*

What do the screens show for `O=C1[C@@H]2C[C@@H](CN2C2COC2)Oc2ccccc2N1Cc1ccc(OC(F)(F)F)cc1`?
NPR1 antag: -16%[70.6 µM]; 3T3 cytotox: inconclusive; Luciferase inh: inactive; HEK293 tox: 100µM*

Results for Cc1nn2c(c1-c1ccccc1Oc1ccccc1)N(C(=O)C1CCC1)CCC2 ?
NPR1 antag: -5%[70.6 µM]; 3T3 cytotox: inconclusive; Luciferase inh: inactive; HEK293 tox: 89µM*

What do the screens show for `Cc1noc(-c2cn(C3CCN(C(=O)c4ccc5c(c4)OCO5)C3)nn2)n1` (centres undefined)?
NPR1 antag: -6%; 3T3 cytotox: -9%; Luciferase inh: inactive; HEK293 tox: 0%

What do the screens show for `O=C(NCc1cccnc1)C1(CCO)CC12CCOCC2` (centres undefined)?
NPR1 antag: 4%; 3T3 cytotox: inactive; Luciferase inh: 28µM*; HEK293 tox: 0%

What do the screens show for `CC(=O)Nc1ccc(NC(=O)c2cc3sc(C)c(CN4CCCCC4)c3[nH]2)cc1`?
NPR1 antag: -10%; 3T3 cytotox: inconclusive; Luciferase inh: inactive; HEK293 tox: inconclusive

How did Cc1ccc(C(=O)NC2CCN(c3ccnc4ccnn34)C2)cc1 (centres undefined) do in these assays?
3T3 cytotox: inconclusive; HEK293 tox: 63µM*

How did Cc1ccccc1CN1Cc2nc(-c3cncnc3)ccc2OCC1=O do in these assays?
NPR1 antag: -11%[70.6 µM]; 3T3 cytotox: 100µM*; Luciferase inh: inactive; HEK293 tox: inconclusive

Results for CC1(C)[C@H](Cc2cc(COc3ccccc3)on2)C[C@@H]1NC1CCC1 ?
NPR1 antag: 3%[70.6 µM]; 3T3 cytotox: 32µM*; Luciferase inh: inactive; HEK293 tox: 35µM*

What do the screens show for `O=C(c1nc2cccnc2n(C2CCCCC2)c1=O)N1CCN(c2ncccn2)CC1`?
3T3 cytotox: -22%; HEK293 tox: 1%

How did COC1CCCN(c2ncccc2-c2cc(-c3ccccc3)nc3c(C)noc23)C1 (centres undefined) do in these assays?
NPR1 antag: -30%[70.6 µM]; 3T3 cytotox: inconclusive; Luciferase inh: inactive; HEK293 tox: 79µM*

Results for COC(=O)N1CCn2c(nnc2-c2ccc(OC)cc2)C1 ?
NPR1 antag: 2%[70.6 µM]; 3T3 cytotox: -12%[138 µM]; Luciferase inh: inactive; HEK293 tox: inconclusive

Results for COc1ccccc1CN1CC(CNC(=O)Nc2ccccc2)C2(C1)CN(c1ccccc1)C2 (centres undefined) ?
NPR1 antag: -15%; 3T3 cytotox: inconclusive; Luciferase inh: inactive; HEK293 tox: 79µM*

How did COc1ccc(-c2nc(C3CC(=O)N(c4ccc(OC)c(OC)c4)C3)no2)c(OC)c1 (centres undefined) do in these assays?
NPR1 antag: -24%; 3T3 cytotox: inconclusive; Luciferase inh: inactive; HEK293 tox: inconclusive

Results for COCCCn1c(C)cc(C(=O)N2CCC(CCOc3ccccc3)C2)c1C (centres undefined) ?
NPR1 antag: -19%; 3T3 cytotox: inconclusive; Luciferase inh: inactive; HEK293 tox: inconclusive

How did CCCc1noc(-c2ccn3c(CNC(=O)c4ccc(C)c(F)c4)nnc3c2)n1 do in these assays?
NPR1 antag: 7%; 3T3 cytotox: -20%; Luciferase inh: inactive; HEK293 tox: 1%

What do the screens show for `Cc1ccc(OCc2nc(C3CN(C(=O)c4ccc5nc[nH]c5c4)C3)no2)cc1`?
NPR1 antag: inconclusive; 3T3 cytotox: inconclusive; Luciferase inh: inactive; HEK293 tox: inconclusive

Results for O=C(NC1CC1)c1ccc(Cn2ccn3nc4c(c3c2=O)CCCC4)cc1 ?
NPR1 antag: -9%; 3T3 cytotox: inconclusive; Luciferase inh: inactive; HEK293 tox: inconclusive
